Test results reported in the OligoGym collection.

Assays:
Assay in all cases: pooled miR-30 sensor sort-seq; sequence = guide strand
Details in all cases: shRNA
[1] = biological target: CRX
[2] = biological target: CRYGS
[3] = biological target: CRTAM
[4] = biological target: CSGALNACT1
[5] = biological target: CSH1
[6] = biological target: CYLC1
[7] = biological target: DCPS
[8] = biological target: DCX
[9] = biological target: DDAH1
[10] = biological target: DDB2
Note: reference of the scale not given here.

TAGACGTCTGGGTACTGGGTCT
sensor-assay potency score (higher = more potent) [1]: -0.0426

TATACTGGCCTCCACTAGGCAG
sensor-assay potency score (higher = more potent) [2]: -0.983

TAGTATTACATTTCTTCCCATC
sensor-assay potency score (higher = more potent) [3]: -0.999

TGAGAGAATCACTAGGACCTGT
sensor-assay potency score (higher = more potent) [1]: -0.0623

TTCTGAAGCCTGGAGCTCGTGG
sensor-assay potency score (higher = more potent) [1]: -0.966

TGATCCTTGTAGTCCAGAGGGT
sensor-assay potency score (higher = more potent) [1]: -0.793

TTGATCTGTAACTTTCTAGTGT
sensor-assay potency score (higher = more potent) [3]: 0.218

TTTCATACATCTGACCACTAAA
sensor-assay potency score (higher = more potent) [2]: -1.27

TGTAGGAATCTGAGATGCCCAG
sensor-assay potency score (higher = more potent) [1]: -0.841

AATTCCAAGCTATCCACGGGGC
sensor-assay potency score (higher = more potent) [1]: -0.328

TTTGCTTCTGAGTACAACTTTG
sensor-assay potency score (higher = more potent) [3]: -0.892

TAGGTGAATTTCCAGGTGCCCG
sensor-assay potency score (higher = more potent) [1]: -1.41

TTGGTTTGACTTCTTCTTGGAG
sensor-assay potency score (higher = more potent) [1]: -0.00294

TTGATCTTCAGAGCCACCTCCT
sensor-assay potency score (higher = more potent) [1]: -0.746

TTTGACTTCTTCTTGGAGCAAG
sensor-assay potency score (higher = more potent) [1]: -0.501

TTGTAGTCCAGAGGGTCCATGG
sensor-assay potency score (higher = more potent) [1]: -1.32

TTGTAGGTGAATTTCCAGGTGC
sensor-assay potency score (higher = more potent) [1]: -0.434

TGAACCAAACCTGAACCCTGGA
sensor-assay potency score (higher = more potent) [1]: -0.615

TTAAACTACAAGCTTTATGTGC
sensor-assay potency score (higher = more potent) [3]: -0.391

TTTGGTTTGACTTCTTCTTGGA
sensor-assay potency score (higher = more potent) [1]: 0.763

TTTCTCAAAGATCTGAATCTTA
sensor-assay potency score (higher = more potent) [2]: 0.174

TTTGTGATGTAGTTCATGCAAC
sensor-assay potency score (higher = more potent) [3]: -0.216

TCGGTGGTTTCATACATCTGAC
sensor-assay potency score (higher = more potent) [2]: -1.43

TGAAATTGCTCCATGATGGAAG
sensor-assay potency score (higher = more potent) [2]: -0.169

AATAGGAGCTCGGAGACCCATA
sensor-assay potency score (higher = more potent) [1]: -1.54

TAGGTCATGGCATAGGGGGCGG
sensor-assay potency score (higher = more potent) [1]: -1.09

TTTTCTTTCTTGCCAGTCCTAA
sensor-assay potency score (higher = more potent) [3]: -0.265

TAGCTGCTCACACTGACCCTGA
sensor-assay potency score (higher = more potent) [3]: -0.659

TGAACAGCTCTGCAGGAGCTGA
sensor-assay potency score (higher = more potent) [2]: -1.21

TTCAGAGCCACCTCCTCACGGG
sensor-assay potency score (higher = more potent) [1]: -0.313

ACTCTGATCCTTGTAGTCCAGA
sensor-assay potency score (higher = more potent) [1]: -1.36

TTGACCTTGATCTGTAACTTTC
sensor-assay potency score (higher = more potent) [3]: -1.09

TTTCTCAGGAATGCCATCCCGG
sensor-assay potency score (higher = more potent) [1]: -0.63

TTAGCTGCTCACACTGACCCTG
sensor-assay potency score (higher = more potent) [3]: -0.252

TTGAACCAAACCTGAACCCTGG
sensor-assay potency score (higher = more potent) [1]: -0.194

TCCACTTTAATGGAGTTGCAGC
sensor-assay potency score (higher = more potent) [2]: -1.52

TATTGATGAAGTCTGACCGATA
sensor-assay potency score (higher = more potent) [4]: -0.823

TATTAGTACAAACCATTCCTTC
sensor-assay potency score (higher = more potent) [4]: -0.885

TACTCGGGCACCTAGAAGCCAC
sensor-assay potency score (higher = more potent) [5]: -1.13

TTGAATCTTTCTTAGCATCCTT
sensor-assay potency score (higher = more potent) [6]: -0.0997

TTGAATGTAGTCTTTTTGGATG
sensor-assay potency score (higher = more potent) [6]: -0.77

TTGTCTTGGAGGGAACAAGTGA
sensor-assay potency score (higher = more potent) [7]: -0.588

TCTATCTTAAAACAGCTGCAGG
sensor-assay potency score (higher = more potent) [8]: -0.806

TTAGATATATACAGTTTGCTGC
sensor-assay potency score (higher = more potent) [9]: -0.536

TTCATTTAAATCAACTCCGATT
sensor-assay potency score (higher = more potent) [8]: -0.375

TTACTTGTGACTGTGGAGGAGA
sensor-assay potency score (higher = more potent) [8]: -0.0876

TAAATTAACACCTACAATCTGG
sensor-assay potency score (higher = more potent) [8]: -0.105

TCTGAGTCACATCTTCTGCTAG
sensor-assay potency score (higher = more potent) [10]: -0.241

TAGAGTTTTTTGACAACCCCGG
sensor-assay potency score (higher = more potent) [8]: -0.351

TTCATCTTTCATCTCTACTATA
sensor-assay potency score (higher = more potent) [9]: -1.1

TTAATTAAAACTGAGCAGCAGG
sensor-assay potency score (higher = more potent) [9]: -0.0699

TTTCATTTAAATCAACTCCGAT
sensor-assay potency score (higher = more potent) [8]: -0.0704

TACAATCTCGGAGGTCTTCTGG
sensor-assay potency score (higher = more potent) [10]: -0.449

ATTCTTGGTGTACTCCACCTTT
sensor-assay potency score (higher = more potent) [8]: -0.629

TTAACACCTACAATCTGGCTTC
sensor-assay potency score (higher = more potent) [8]: 0.157

AACTTTTGAAATTAGGATCTGG
sensor-assay potency score (higher = more potent) [10]: 0.321

TTTCTGGCTATAACTATTCTAA
sensor-assay potency score (higher = more potent) [8]: -0.801

TCAATTATTAGTATTTAGCTGA
sensor-assay potency score (higher = more potent) [8]: 0.00518

TCTAGTAGTACATATACCGCAA
sensor-assay potency score (higher = more potent) [8]: 0.223

TTGCATGATCTTAAGGGCCTTC
sensor-assay potency score (higher = more potent) [9]: -0.108
